The values below come from PubChem BioAssay AID588499 (NMMLSC, 2011).

SMILES strings stand for the structures. The campaign covered roughly 360,000 compounds. About 610 (0.17%) were called active. Roughly 2% stayed inconclusive and do not appear here. Many of the other results were omitted from the sample, so actives are more common in it than they were. A number with no mark means an inactive call. Rule as the data show it: active = inhibition above about 30%; inconclusive = no clear call, values can overlap the other calls; inactive = below that.

In the assay the test system is Botulinum neurotoxin type A light chain protease (Clostridium botulinum A str. ATCC 3502). Description: blockers of BoNT/A LC substrate cleavage – biochemical, flow cytometry, MLPCN library, primary screen (AID 588499). Also: plate controls were buffer without enzyme for full effect and enzyme alone for no effect. Conditions: multiplex microsphere protease substrate cleavage, at 10 µM, stronger effect = higher value.
Consider `Cc1ccc(C(=O)NCC(=O)OCC(=O)Nc2cccc(S(=O)(=O)N3CCCC3)c2)cc1C`, for which the inhibition is -0.4%.
Consider `COc1ccc(NC(=O)c2sc(=O)n(Cc3ccc(S(=O)(=O)N(C)C)cc3)c2C)cc1`, for which the inhibition is -0.2%.
The value for `O=C(/C=C(O)/C=C/c1ccc(O)cc1)/C=C/c1ccc(O)cc1` was 38.1% (active); that for `CCOc1ccccc1NC(=O)C1CCCN(C(=O)Nc2ccccc2)C1` (stereo unspecified) was 0%.
In the case of `Cc1ccc(Cc2c(-c3ccco3)nc3ccc(Cl)cn23)cc1` it was 4.3%; in that of `CCOc1ccc(NC(=S)N2CCCCCC2)cc1`, 0%; in that of `COc1cc(C(=O)NCc2cc3cc(Cl)ccc3n2C)cc(OC)c1OC`, 0.3%.
Regarding `COc1ccc([C@H]2N[C@]3(CCCN(Cc4ccco4)C3=O)[C@H]3C(=O)N(C)C(=O)[C@@H]23)cc1`, the inhibition was -0.4%.
The value for `O=C1[C@@H]2C(c3cccnc3)=NO[C@@H]2C(=O)N1c1ccc(Cl)cc1Cl` was -0.1%; that for `CN1CCN(C(=O)c2ccc(NC(=O)c3ccc(Br)o3)cc2)CC1` was 0.8%.
In the case of `COc1ccc(CCNC(=S)N2CCN(S(=O)(=O)c3ccc(F)cc3)CC2)cc1` it was 0.6%; in that of `Nc1ncnc2c1cnn2C1CC(O)C(CO)O1` (stereo unspecified), 0.6%; in that of `Cc1ccc2cc(CCNC(=O)c3c(-c4ccccc4Cl)noc3C)c(=O)[nH]c2c1`, -0.3%.
Turning to `Cc1ccc(C(=O)N2CCCc3ccccc32)c(Cl)c1`, the inhibition was -0.5%.
Consider `O=c1[nH]snc1-c1c(Cl)cccc1Cl`, for which the inhibition was -0.7%.
Regarding `CCCCOCCCNC(=O)C[C@@H]1C[C@@]2(C(=O)OC)CCCCC=C2N(CCC2=CCCCC2)C1=O`, the inhibition was -0.3%.
On to `O=c1cnnc(Nc2ccccc2F)[nH]1`, for which the inhibition was -1.3%.
Regarding `CCOc1ncccc1C(=O)OCC(=O)NC1CC1`, the inhibition is -0.4%.
Consider `COC(=O)[C@]12CCCCC=C1N(CCC1=CCCCC1)C(=O)[C@H](CC(=O)NCC1CCCCC1)C2`, for which the inhibition is 0%.
Consider `COc1ccc(CCNC(=O)C2CC3Cn4c(nc5cc(C)c(C)cc54)C3N2C)cc1` (stereo unspecified), for which the inhibition is -0.2%.
With `Cc1onc(-c2ccccc2Cl)c1C(=O)NCCn1ccc2ccccc21`, the inhibition is 81.2% (active).
The value for `Cc1onc(-c2c(F)cccc2Cl)c1C(=O)OCC(=O)N1C(C)CCCC1C` (stereo unspecified) was 0.1%; that for `COc1ccc(C2CC(c3cccs3)=NN2C(=O)CSc2nnc(N)s2)cc1OC` (stereo unspecified) was 0.2%.
Consider `CN=c1scc(-c2cc(OC)ccc2OC)n1/N=C/c1c(C)[nH]c2ccccc12`, for which the inhibition is 7.7%.
With `CCc1cccc(CC)c1NC(=S)NCc1ccc2[nH]c(C)cc2c1`, the inhibition is 34.3% (active).
In the case of `CC1(C(=O)Nc2cccc(Oc3ccccc3)c2)CCN1Cc1ccccc1Cl` (stereo unspecified) it was -0.1%; in that of `CCOc1ncccc1C(=O)OCC(=O)c1c[nH]c2ccccc12`, 36.8% (active); in that of `NC(CSC12CC3CC(CC(C3)C1)C2)C(=O)O` (stereo unspecified), 1.6%.
Turning to `CCCCN1C(=O)C(CC(=O)NCc2cccs2)CC(C(=O)N2CCCCCC2)=C1C` (stereo unspecified), the inhibition is 0%.
Take `C[C@H]1COc2cc(N3CCSCC3)ccc2S(=O)(=O)N1`: the inhibition is 1.1%.
The value for `CN(C(=O)COC(=O)c1cc(=O)[nH]c2ccccc12)C1CCCCC1` was 2.1%; that for `CCN1CCN(c2ccc(S(=O)(=O)N3CCCCC3)cc2NC(=O)Cc2c(Cl)cccc2Cl)CC1` was -1.8%; that for `Cc1ccc(SCC2=NNC(=O)C2)cc1` was 0.6%.
As for `COC(=O)c1cn(C)c2ccc(S(=O)(=O)N3CC(C)CC(C)C3)cc2c1=O` (stereo unspecified), the inhibition is -1.1%.
Turning to `CCOCC(=O)NCc1ccc2c(c1)cc(C)n2C`, the inhibition is 6%.
The value for `COc1ccc(OC)c(NC(=O)C2CCCN2S(=O)(=O)c2cccc3nsnc23)c1` (stereo unspecified) was 0.9%; that for `CCC(=O)N(C)C(c1ccccc1Cl)c1nnnn1-c1c(C)cccc1C` (stereo unspecified) was -0.4%; that for `CC1(C(=O)NS(=O)(=O)C2CC2)CCCN(C(=O)CSc2ccccc2)C1` (stereo unspecified) was 0.5%.
Take `CCN1/C(=C\c2ccc3ccccc3[n+]2CC)Sc2cc(C)ccc21`: the inhibition is 71.1% (active).
As to `O=C(Nc1ccc2cn[nH]c2c1)c1ccc(S(=O)(=O)N2CCOCC2)cc1`, the inhibition is -1.3%.
Consider `COCCNC(=O)COc1ccc(N(C)S(=O)(=O)c2ccc3ccccc3c2)cc1`, for which the inhibition is -1.4%.
The value for `CCCCCc1c(-c2ccc(OC)c(OC)c2)ncn1CCc1ccccc1OC` was -0.2%; that for `O=C1/C(=C/c2ccc(F)cc2)SC(=S)N1NS(=O)(=O)c1ccccc1` was 1.8%; that for `O=C(Nc1ccc(-n2ccnc2P(=O)(O)c2ccccc2)cc1)c1ccccc1Br` was 1.4%.
The value for `O=c1c2[nH]c3ccc(Cl)cc3c2ncn1Cc1ccccn1` was 1%; that for `CCCCCCN1CCN(C2CN(Cc3cn(CCCCCC)nn3)S(=O)(=O)C2)CC1` (stereo unspecified) was -0.3%.

As a reminder, the inhibition is the drop in the measured response relative to a control, in per cent.
